# Bioassay records from PubChem BioAssay.
# Shown are actives, neighbours in structure and some others; about 2.2% of the full set was active somewhere.
# CRFBP-R2 block: antagonists of CRF-BP/CRF-R2 complex, primary screen, cell-based, HEK293, calcium dye fluorescence, uHTS; inhibition, % at 11.8 µM; CRF-induced calcium fluorescence; 0.59% of 350,000 active; AID 588475, 2011;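 active = inhibition of the ligand-induced calcium signal above about 50% at the single tested concentration, limit read from the data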
# CRFR2-BP ag: agonists of CRF-BP/CRF-R2 complex, primary screen, cell-based, HEK293, calcium dye fluorescence, uHTS; 0.46% of 350,000 active; activation, % at 13.2 µM; calcium dye fluorescence (FLIPR); percent of saturating CRF peptide response;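 active = activation of at least 50%, plus an integration ratio under a set limit after plate pattern correction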
# Myeloid diff MLP: induction of myeloid progenitor differentiation, primary screen, cell-based, flow cytometry, MLPCN library; ER-HoxA9 myeloid progenitors, lysozyme-GFP differentiation; calls only at 10 µM; 1% of 360,000 active; AID 624256, 2012;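 active = normalized GFP-positive differentiation at or above the plate's own cutoff, the solvent-only control mean plus 3 SD; inconclusive = no clear call, values can overlap the other calls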;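 note: cells exposed to compound for four days before flow analysis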
# RTF Ca sens inh: cardiac RTF calcium sensitivity inhibitors, primary screen, biochemical, IANBD-TnC fluorescence, EC70 calcium. Troponin I, cardiac muscle (Homo sapiens) + Troponin T, cardiac muscle (Homo sapiens) + …. 0.12% of 340,000 active. inhibition, % at 7.15 µM. IANBD-labeled cardiac RTF, Ca2+ fluorescence;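 active = inhibition above the mean inhibition of all tested compounds plus 3 SD, cut at about 17% in these data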;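 note: assay run at fixed EC70 calcium of 1.6 mM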
# RTF Ca sens act: cardiac RTF calcium sensitivity activators, primary screen, biochemical, IANBD-TnC fluorescence, EC20 calcium; Troponin I, cardiac muscle (Homo sapiens) + Troponin T, cardiac muscle (Homo sapiens) + …; IANBD-labeled TnC RTF fluorescence at EC20 calcium; 0% EC20 calcium, 100% full calcium; activation, % at 7.2 µM; 0.24% of 340,000 active;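 active = activation above the mean over all tested compounds plus 3 SD, cut at about 30% in these data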;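 note: rise in fluorescence read as greater calcium sensitivity of cardiac thin filaments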
# Hits are given with their value; - = inactive; ? = inconclusive; . = no result shown; + = active, no number.
SMILES,CRFBP-R2 block,CRFR2-BP ag,Myeloid diff MLP,RTF Ca sens inh,RTF Ca sens act
O=C(NC1CCCCC1)c1ccc([N+](=O)[O-])o1,-,-,+,-,-
CCOc1ccc2noc3c2c1C(=O)c1ccccc1-3,-,-,-,-,+
COc1ccc(C)cc1S(=O)(=O)NCC(c1ccco1)N1CCc2ccccc2C1 (stereo not drawn),-,-,-,-,-
COC(=O)CN1C(=O)N/C(=C/c2ccccc2OC)C1=O,-,-,-,-,-
CC1=NN(c2ccccc2)C(=O)/C1=C/C=C/c1ccccc1,-,-,-,-,-
CCCCCNC(=O)C(c1ccc(OC)cc1)n1c(=O)c(-c2ccco2)nc2ccccc21 (stereo not drawn),.,.,-,.,.
CCCN(CCC)Cc1cc(=O)oc2cc(C)c(C)cc12,.,.,-,.,.
O=c1cc(-c2ccc([N+](=O)[O-])cc2)nc2cc(-c3ccc(F)cc3)[nH]n12,75,-,-,-,-
COc1ccccc1S(=O)(=O)Cc1ccc(C(=O)NCc2ccccc2)o1,54.6,-,-,-,-
CC(C(=O)Nc1ccc2c(c1)OCCO2)c1ccc([N+](=O)[O-])cc1 (stereo not drawn),-,110.2,-,-,-
Clc1ccccc1NN(Cc1ccncc1)c1ccccc1Cl,53.0,-,-,.,.
Oc1ccc(/C=N/Nc2ccnc3cc(Cl)ccc23)c(O)c1,-,-,+,-,-
N#C/C(=C/C=C/c1ccccc1)C(=O)Nc1ccccc1,-,-,+,-,-
CCOC1=C2CN(S(=O)(=O)c3ccc(C)cc3)C(c3cccc(Cl)c3)CC2NC(c2ccccc2)C1 (stereo not drawn),.,.,-,.,.
CCN(CCO)Cc1csc2cccc(Br)c12,83,-,-,-,-
CCOc1ccc(S(=O)(=O)N2CCCCC2)c2ccccc12,-,-,-,-,-
Cc1ccc2nc(/C(C#N)=C/c3ccc(-c4cccc([N+](=O)[O-])c4)o3)[nH]c2c1,-,-,+,-,-
CCOc1ccc(NC(=O)c2cc(C3CC3)nc3c2cnn3C(C)C)cc1OC,-,-,-,-,-
CCN1/C(=C/c2ccc3cc(C)ccc3[n+]2CC)Sc2cc(C)ccc21,-,131.4,?,-,50.9
COc1ccc(C2=Nc3ccccc3C2(O)CCN2C(=O)c3ccccc3C2=O)cc1 (stereo not drawn),67.2,-,-,-,-
Cc1ccc(-c2nc(CS(=O)CC(=O)NC3CCCC(C)C3C)c(C)o2)cc1 (stereo not drawn),-,-,-,-,-
COc1cccc(C2c3c(-c4ccccc4O)n[nH]c3C(=O)N2Cc2ccco2)c1 (stereo not drawn),-,-,-,-,-
Cc1cccc(C)c1NC(=O)CN1CCN(CC(=O)NCC2(N3CCCCC3)CCCCC2)CC1,-,-,-,-,-
O=C(CCCN1C(=O)/C(=C/c2ccccc2Cl)SC1=S)NCCCN1CCOCC1,-,-,-,-,-
Cc1ccccc1S(=O)(=O)Cc1ccc(C(=O)NCc2ccc(F)cc2)o1,-,-,-,-,-
SMILES,CRFBP-R2 block,CRFR2-BP ag,Myeloid diff MLP,RTF Ca sens inh,RTF Ca sens act
COc1ccccc1C(=O)COC(=O)c1c(-c2ccccc2)noc1C,50.2,-,-,-,-
Fc1ccc(C2=CC(c3ccc(Br)o3)n3ncnc3N2)cc1 (stereo not drawn),-,192.4,-,-,172.0
O=C(O)CNC(=O)c1ccc(Oc2c(F)c(F)c(Oc3ccc(C(=O)NCC(=O)O)cc3)c(F)c2F)cc1,-,-,+,-,-
Cc1ccccc1Cn1c(=O)n(-c2ccccc2)c(=O)c2ccc(C(=O)NCc3ccco3)cc21,.,.,-,-,-
COc1ccc(-c2nc(CS(=O)CC(=O)NC3CCCC(C)C3C)c(C)o2)cc1OC (stereo not drawn),-,-,+,-,-
COc1ccc2c(Cl)c(C(=O)N/N=C/c3cccnc3)sc2c1,-,-,-,-,-
CC(Nc1ccc(Br)cc1)C(=O)Nc1cccc(S(=O)(=O)N2CCOCC2)c1 (stereo not drawn),89.8,-,-,-,-
Cc1cc(NC(=O)Cn2nc3c(cc2=O)CCCC3)ccc1Br,55,-,-,-,-
CC(=O)Nc1ccc(NC(=O)C2CCCN(c3ncccn3)C2)cc1 (stereo not drawn),-,-,-,-,-
Cn1c(C(=O)N2CCCC(C(=O)NCCCSC3CCCCC3)C2)cc2sccc21 (stereo not drawn),-,-,-,-,-
C/C(=N\NC(=O)c1ccc(CSc2cccc3cccnc23)cc1)C1CCCCC1,-,-,+,-,-
COc1ccc(C2=CC(c3ccc(OC)c(OC)c3)n3nnnc3N2)c(OC)c1 (stereo not drawn),-,88,-,-,-
COc1cccc(C2C=C(c3ccc(OC)cc3OC)Nc3nnnn32)c1 (stereo not drawn),-,81,-,-,-
COc1cc(CNCCO)cc(Cl)c1OCc1ccc(Cl)cc1Cl,-,-,-,-,-
O=C(CN1CCN(Cc2ccccc2)CC1)N/N=C/c1cccnc1,-,-,-,-,-
Cc1ccc(C2NC(=O)CCC2[N+](=O)[O-])cc1 (stereo not drawn),-,-,-,.,.
CCOc1ccc(S(=O)(=O)n2ccc(C)n2)c2ccccc12,55,-,-,-,-
CCn1nc(C)c(/C=N/NC(=O)Cn2nnc(N)n2)c1C,-,-,+,-,-
COc1ccc(NC(=O)CCNS(=O)(=O)c2ccc3c(c2)c(=O)n(C)c(=O)n3C)c(OC)c1,-,-,+,-,-
CCCN(CCC)c1nc(NC2CCN(C(=O)OCC)CC2)nc(OC)n1,-,-,-,-,-
Clc1ccc2nc(-c3ccccc3)c(CN3CCOCC3)n2c1,-,-,-,-,-
O=C(CSc1ncnc2nc[nH]c12)N1CCN(c2ccccc2)CC1,-,-,+,-,-
CCOc1ccccc1C=C1SC(=S)N(CC)C1=O,-,-,-,-,-
Cc1cc2c(SCC(=O)N3CCN(c4ccccc4)CC3)ncnc2s1,-,-,-,-,-
CCCC12CN(C(=O)c3ccc([N+](=O)[O-])cc3)CC(C)(CN(C(=O)c3ccc([N+](=O)[O-])cc3)C1)C2=O,126.3,-,-,.,.
COc1ccc(-c2cc(C(F)F)n3ncc(C(=O)N4CCN(C(=O)c5ccco5)CC4)c3n2)cc1,-,-,+,-,-
O=C(Nc1cc(Cl)ccc1-n1cncn1)c1ccc([N+](=O)[O-])s1,-,-,+,-,-
